These results are taken from PubChem BioAssay (Tox21).

Assay [1] in a line: A CellTox Green Cytotoxicity Assay to monitor cytotoxicity in HEK293 cells - 8 hour (AID 1224884). Note: nearly all actives have a fitted effect of over 35% in size. The procedure, abridged: (§1)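 Read-out: fluorescence of a cell-impermeant cyanine dye staining DNA of dead cells, proportional to cytotoxicity. HEK293, 600 cells/well with reagent, compound (23 nL DMSO) added after 5 h; reads at 0, 8, 16, 24, 32, 40 h.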
Assay [2] in a line: qHTS RealTime-Glo MT Cell Viability Assay in HepG2 cells - 16 hour (AID 1224885). Note: nearly all actives have a fitted effect of over 50% in size. The procedure, abridged: (§2)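 Viability was tracked continuously by NanoLuc luminescence from prosubstrate reduced by living HepG2 cells, at successive time points over 40 h of compound exposure. Cells with reagent were preincubated 5 h at 37 °C before compound addition.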
Assay [3] in a line: qHTS RealTime-Glo MT Cell Viability Assay in HEK293 cells - 24 hour (AID 1224886). For activity change, negative = cytotoxicity: top concentration of the series differs between compounds. Note: nearly all actives have a fitted effect of over 50% in size. Note: potency is the fitted concentration of half-maximal effect. The procedure, abridged:
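Viability tracked continuously by luminescence as live cells reduce a prosubstrate for NanoLuc; HEK293 cells preincubated 5 h, compound-treated at 37 C, and read at 0, 8, 16, 24, 32 and 40 h.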
A general note: qHTS replaces the single test concentration by a dilution series.

Assay [4] can be described thus: qHTS RealTime-Glo MT Cell Viability Assay in HEK293 cells - 8 hour (AID 1224887). For activity change, negative = cytotoxicity: top concentration of the series differs between compounds. Note: nearly all actives have a fitted effect of over 50% in size. Note: potency is the fitted concentration of half-maximal effect. The procedure, abridged: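 Luminescence readout at each listed time point; HEK293, 600 cells/well, RealTime-Glo MT reagent added with cells; compounds pinned (23 nL in DMSO) after 5 h at 37 C; continuous culture at 37 C.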
The nature of assay [5]: A CellTox Green Cytotoxicity Assay to monitor cytotoxicity in HEK293 cells - 16 hour (AID 1224888). Note: nearly all actives have a fitted effect of over 35% in size. In a few lines: as §1
The nature of assay [6]: qHTS RealTime-Glo MT Cell Viability Assay in HepG2 cells - 0 hour (AID 1224889). Note: nearly all actives have a fitted effect of over 50% in size. The procedure, abridged: as §2
Assay [7] in a line: A CellTox Green Cytotoxicity Assay to monitor cytotoxicity in HepG2 cells - 8 hour (AID 1224890). Note: nearly all actives have a fitted effect of over 45% in size. In a few lines:
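HepG2, 600 cells/well premixed w/ CellTox Green; 5 h settle, 37 C/5% CO2; pintool cpd add (DMSO); 37 C, 40 h; fluorescence read at 0, 8, 16, 24, 32, 40 h.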

Assay [8] is described as follows: qHTS assay to identify small molecule antagonists of the estrogen receptor alpha (ER-alpha) signaling pathway using the BG1 cell line in the presence of 0.1 nM 17-beta-estradiol - cell viability counter screen (AID 1259241). Note: nearly all actives have a fitted effect of over 40% in size. The procedure, abridged:
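The cell line endogenously expresses full-length ER-alpha and carries four EREs driving luciferase. Cells are cultured 5 days hormone-free, treated 22 hr with compounds and 0.1 nM estradiol, then viability is read by fluorescence.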

Assay [9] is described as follows: qHTS assay to identify small molecule antagonists of the androgen receptor (AR) signaling pathway using the MDA cell line in the presence of 0.5 nM R1881 - cell viability counter screen (AID 1259242). Note: nearly all actives have a fitted effect of over 45% in size. The procedure, abridged:
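Live-cell protease fluorescence, CellTiter-Fluor, 30 min at 37C. Cells: MDA-kb2, 3,000/well, preincubated 5 hr. Compounds plus 0.5 nM R1881 final, 16 hr, 37C, 0% CO2.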

Assay [10] in a line: qHTS assay to identify small molecule HDAC inhibitors (AID 1259364). For activity change, negative = inhibition: top concentration of the series differs between compounds. Note: potency is the fitted concentration of half-maximal effect.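 Note: wild-type HCT-116 cells with endogenous class I/II HDAC activity; nearly all actives have a fitted effect of over 45% in size.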 The procedure, abridged: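 HCT-116 (wild type), 1,500 cells/well, overnight; compound 2 hr 37C 5% CO2; HDAC-Glo I/II reagent 30 min RT; luminescence readout.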
Assay [11] in a line: qHTS assay to identify small molecule HDAC inhibitors - cell viability counter screen (AID 1259365). In a few lines: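 Viability readout: CellTiter-Glo luminescence. Wild-type HCT-116 cells, 2hr compound treatment following overnight attachment at 37 C.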
Assay [12] is described as follows: qHTS assay to identify small molecule agonists of the sonic hedgehog signaling (Shh) pathway - cell viability counter screen (AID 1259366). Note: nearly all actives have a fitted effect of over 50% in size. The procedure, abridged:
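Viability measured fluorometrically (CellTiter-Fluor, 1hr, 37C) in 3T3 Gli1-Luc reporter cells after 23hr compound exposure within a 24hr incubation at 37C/5% CO2.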

A short description of assay [13]: qHTS assay to identify small molecule antagonists of the sonic hedgehog signaling (Shh) pathway - cell viability counter screen (AID 1259367). Note: nearly all actives have a fitted effect of over 55% in size. In a few lines: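 Viability was read by CellTiter-Fluor fluorescence in the same wells, reagent added 23 hr into compound treatment and incubated 1 hr at 37C. The 3T3 Gli1-Luc reporter cells (2,000/well) received conditioned medium after compound and ran 24 hr.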

A short description of assay [14]: qHTS assay to identify small molecule agonists of the sonic hedgehog signaling (Shh) pathway (AID 1259368; calls by dose curve;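 note: NIH/3T3-derived 3T3Gli1-Luc cells carrying a stable Gli1-driven firefly luciferase reporter; series mostly up to about 92 µM; nearly all actives have a fitted effect of over 15% in size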). In a few lines:
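Read-out: firefly luciferase luminescence from a Gli1 response element reporter stably integrated in NIH/3T3-derived 3T3Gli1-Luc cells, measured 30 min at room temperature after reagent addition. Compound exposure lasted 24 hr at 37 C, 5% CO2.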

Assay [15] is described as follows: qHTS assay to identify small molecule antagonists of the sonic hedgehog signaling (Shh) pathway (AID 1259369; calls by dose curve; note: nearly all actives have a fitted effect of over 45% in size). The procedure, abridged:
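Luminescence readout: firefly Luc under Gli1 response element in 3T3Gli1-Luc cells (NIH/3T3 clone). Antagonist mode, stimulation by conditioned medium; compound exposure 24hr at 37 C, 5% CO2.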

Assay [16] concerns the target Androgen receptor (Homo sapiens) (UniProt P10275). The assay can be described thus: qHTS assay to identify small molecule antagonists of the androgen receptor (AR) signaling pathway using the MDA cell line in the presence of 0.5 nM R1881 (AID 1259243). Note: nearly all actives have a fitted effect of over 50% in size. Note: potency is the fitted concentration of half-maximal effect. In a few lines:
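MDA-kb2, MMTV-luc (AR/GR elements); 3,000 cells/well; cpd + 0.5 nM R1881 final; 16 hr 37C, 0% CO2; ONE-Glo 30 min RT; luminescence.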

Assay [17] addresses Estrogen receptor (Homo sapiens) (UniProt P03372). Kind of assay: qHTS assay to identify small molecule antagonists of the estrogen receptor alpha (ER-alpha) signaling pathway using the BG1 cell line in the presence of 0.1 nM 17-beta-estradiol (AID 1259244). Note: nearly all actives have a fitted effect of over 50% in size. In a few lines:
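Luminescence after ONE-Glo (30 min, room temperature) measured ERE-luciferase activity in VM7Luc4E2 cells treated 22 h with compound and 0.1 nM final 17beta-estradiol as stimulator.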

For assay [18], the target named is Estrogen receptor beta (Homo sapiens) (UniProt Q92731). The assay can be described thus: qHTS assay to identify small molecule antagonists of the estrogen receptor beta (ER-beta) signaling pathway (AID 1259378; active = well fitted inhibition curve with a large enough effect in the signal ratio in the repeat runs, not every such curve was filed as active; the % refers to the signal ratio). In a few lines:
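Antagonist mode: compounds added to beta-lactamase reporter HEK293T ER-beta-UAS cells stimulated with E2 (1nM final), 16 hr at 37C. LiveBLAzer B/G FRET substrate, 2 hours room temperature, fluorescence read-out.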

For assay [19] the target is unchanged. Kind of assay: qHTS assay to identify small molecule agonists of the estrogen receptor beta (ER-beta) signaling pathway (AID 1259377; active = well fitted activation curve with a large enough effect in the signal ratio in the repeat runs, not every such curve was filed as active; the % refers to the signal ratio). In a few lines: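 A UAS-controlled beta-lactamase reporter in ER-beta-UAS-bla HEK293T cells reports receptor activation. Compounds act for 16 hr at 37C in 2% charcoal-stripped serum, and a FRET substrate is read by fluorescence after 2 hours.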

A number with no mark means an inactive call. Results filed as inconclusive are left out. The source made the active and inactive calls. Unless noted, calls come from the whole dose curve; as a rule, active = well fitted curve in the direction sought with a large enough effect in the repeat runs; inconclusive = weak or mixed curves; inactive = no such curve, though single readings can be large; an effect the other way counts as inactive or inconclusive.
% is set by controls: 0 for no effect and ±100 for the full control effect.

Chain of Androgen receptor (Homo sapiens) (P10275 whole entry, looked up): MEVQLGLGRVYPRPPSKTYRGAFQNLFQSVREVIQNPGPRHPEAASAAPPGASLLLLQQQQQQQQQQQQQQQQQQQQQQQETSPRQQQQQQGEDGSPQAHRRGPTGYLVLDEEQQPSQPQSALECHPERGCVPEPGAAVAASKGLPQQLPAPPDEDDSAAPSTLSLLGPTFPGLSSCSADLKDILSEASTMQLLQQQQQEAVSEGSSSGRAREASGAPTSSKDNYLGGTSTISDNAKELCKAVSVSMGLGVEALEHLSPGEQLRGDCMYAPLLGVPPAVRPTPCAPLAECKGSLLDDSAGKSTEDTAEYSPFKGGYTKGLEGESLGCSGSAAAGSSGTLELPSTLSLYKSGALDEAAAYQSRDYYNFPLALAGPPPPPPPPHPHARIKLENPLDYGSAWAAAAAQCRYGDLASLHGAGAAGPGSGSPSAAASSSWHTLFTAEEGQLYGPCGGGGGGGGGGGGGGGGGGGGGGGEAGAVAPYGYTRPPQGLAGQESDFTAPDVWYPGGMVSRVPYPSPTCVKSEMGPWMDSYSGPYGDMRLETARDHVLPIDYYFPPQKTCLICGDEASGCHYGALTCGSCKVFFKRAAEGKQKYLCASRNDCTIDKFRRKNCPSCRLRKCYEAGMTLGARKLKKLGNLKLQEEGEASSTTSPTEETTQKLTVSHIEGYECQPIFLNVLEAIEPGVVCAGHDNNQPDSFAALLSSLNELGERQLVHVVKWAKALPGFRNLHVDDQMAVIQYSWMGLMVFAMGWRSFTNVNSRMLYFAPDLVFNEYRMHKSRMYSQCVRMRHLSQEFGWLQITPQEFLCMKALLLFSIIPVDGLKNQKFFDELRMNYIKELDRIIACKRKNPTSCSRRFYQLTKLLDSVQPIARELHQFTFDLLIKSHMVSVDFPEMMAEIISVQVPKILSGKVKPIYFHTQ
Chain of Estrogen receptor beta (Homo sapiens) (Q92731 whole entry, looked up): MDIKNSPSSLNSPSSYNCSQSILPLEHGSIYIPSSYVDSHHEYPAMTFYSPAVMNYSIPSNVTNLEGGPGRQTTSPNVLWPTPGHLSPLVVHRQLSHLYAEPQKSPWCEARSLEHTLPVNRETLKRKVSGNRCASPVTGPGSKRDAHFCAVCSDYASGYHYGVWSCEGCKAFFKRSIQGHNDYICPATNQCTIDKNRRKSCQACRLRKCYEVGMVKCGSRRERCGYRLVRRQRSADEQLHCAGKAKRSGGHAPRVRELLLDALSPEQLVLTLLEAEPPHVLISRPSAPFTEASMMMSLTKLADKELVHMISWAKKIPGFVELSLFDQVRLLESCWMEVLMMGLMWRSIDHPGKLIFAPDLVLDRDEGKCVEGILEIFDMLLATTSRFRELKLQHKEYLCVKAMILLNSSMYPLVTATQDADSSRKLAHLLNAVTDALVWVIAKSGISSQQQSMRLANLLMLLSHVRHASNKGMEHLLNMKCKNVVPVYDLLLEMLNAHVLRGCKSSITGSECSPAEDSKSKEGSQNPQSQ
Chain of Estrogen receptor (Homo sapiens) (P03372 whole entry, looked up): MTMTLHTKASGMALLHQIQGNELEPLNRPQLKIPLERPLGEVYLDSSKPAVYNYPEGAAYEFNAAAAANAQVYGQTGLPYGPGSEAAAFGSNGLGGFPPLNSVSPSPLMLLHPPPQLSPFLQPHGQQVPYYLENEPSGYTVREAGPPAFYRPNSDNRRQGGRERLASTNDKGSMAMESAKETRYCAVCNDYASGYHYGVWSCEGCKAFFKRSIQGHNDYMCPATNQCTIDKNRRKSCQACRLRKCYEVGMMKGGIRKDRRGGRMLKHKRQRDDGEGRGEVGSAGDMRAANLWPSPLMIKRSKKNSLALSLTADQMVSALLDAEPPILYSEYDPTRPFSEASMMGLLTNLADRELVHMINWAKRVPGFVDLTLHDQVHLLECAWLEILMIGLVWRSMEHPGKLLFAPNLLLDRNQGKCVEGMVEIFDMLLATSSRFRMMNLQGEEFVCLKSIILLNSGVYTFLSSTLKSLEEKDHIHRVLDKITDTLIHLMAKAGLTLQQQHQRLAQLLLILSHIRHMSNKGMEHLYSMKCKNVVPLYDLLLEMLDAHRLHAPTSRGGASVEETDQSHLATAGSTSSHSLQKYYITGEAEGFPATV

For `C=C(C)C1CCC(C)CC1O` (stereo unspecified), the Potency result in assay [1], in assay [2], in assay [3], in assay [4], in [5] and in assay [6] was “inactive” in each case. The Potency result in [7], in assay [8], in assay [9], in assay [10], in assay [11] and in assay [12] was “inactive” in each case. The Potency entry in assay [13], in [14] and in [15] was “inactive” throughout.

As to `Nc1ccc(Cl)c([N+](=O)[O-])c1`, the Potency entry in assay [1], in assay [2], in assay [3], in [4], in assay [5] and in [6] was “inactive” each time. The Potency result in assay [7], in assay [8], in assay [9], in [10], in assay [11] and in assay [14] was “inactive” in each case. In addition, the Potency in assay [16] is 24.3 µM (active).

Consider `CCN(CC)c1ccc(C=O)c(O)c1`, for which the Potency entry in assay [1], in assay [2], in [3], in assay [4], in assay [5] and in assay [6] was “inactive” in each case. Moreover, the Potency entry in assay [7], in [8], in assay [9], in assay [17], in assay [10] and in assay [11] was “inactive” in each case. Moreover, the Potency result in [12], in assay [13], in assay [14] and in assay [15] was “inactive” throughout.

`CC1(C)[C@H]2CC[C@]1(C)C(=O)C2`: the Potency result in [1], in [2], in assay [3], in [4], in [5] and in assay [6] was “inactive” throughout. Moreover, the Potency entry in assay [7], in assay [8], in [9], in assay [17], in assay [10] and in [11] was “inactive” throughout. In addition, the Potency result in assay [13], in [14] and in assay [18] was “inactive” throughout.

Take `c1ccc(-c2nc3ccccc3[nH]2)cc1`: the Potency entry in assay [1], in assay [2], in assay [5], in assay [6], in [7] and in assay [8] was “inactive” each time. In addition, the Potency result in assay [9], in assay [17], in assay [11], in assay [12], in assay [13] and in assay [14] was “inactive” throughout. Besides, in [18], the Potency entry was “inactive”. Further, the Potency in [3] is 21.9 µM (active); in assay [4] it was 21.9 µM (active); in assay [10], 2.43 µM (active). The compound was classed as inactive in [19].

With `CC(C=O)c1ccccc1` (stereo unspecified), the Potency result in [1], in [2], in [3], in assay [4], in assay [5] and in [6] was “inactive” each time. Further, the Potency entry in assay [7], in [8], in [9], in assay [16], in assay [17] and in assay [10] was “inactive” in each case. Moreover, the Potency result in assay [11], in assay [12], in assay [13], in [14] and in assay [18] was “inactive” each time. Also, the outcome in assay [19] was inactive.

`COc1cc(C(C)C)ccc1C`: the cytotoxicity increase in [1] was -0.16% [at 15.8 µM]; in [7] it was -11.9% [at 15.8 µM]. The activity change, negative = cytotoxic in assay [2] is -0.349% [at 15.8 µM]. Further, the activity change, negative = cytotoxicity in assay [3] was 0.818% [at 15.8 µM]; in assay [4], 1.54% [at 15.8 µM]; in assay [6], -5.12% [at 15.8 µM]; in assay [8], -2.73% [at 19 µM]; in assay [11], 0.521% [at 19 µM]. In addition, the activity change was -2.08% [at 15.8 µM, hits give high values] in [5] and 1.1% [at 18.9 µM, hits give high values] in assay [14]. Moreover, the viability change, negative = cytotoxic in assay [9] was 0.996% [at 19 µM]; in assay [12], 0.547% [at 19 µM]; in assay [13], 0.176% [at 19 µM]. Also, the activity, negative = inhibition was -0.285% [at 19 µM] in assay [16] and -9.09% [at 19 µM] in [18]. Moreover, the activity change, negative = inhibition in assay [10] is 3.05% [at 19 µM]; in assay [15] it was -24.4% [at 19 µM].
